# Results taken from PubChem BioAssay AID2156 (Johns Hopkins Ion Channel Center, 2009).
# Screen size: about 310,000 compounds; about 3,400 (1.1%) were called active. The list comes from a sample in which actives are over-represented; it also holds similar structures and randomly drawn compounds. A number with no mark means an inactive call.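 The calls were made as follows: active = fluorescence ratio B-score at most minus 3 library SDs, with starting brightness B-score within 2 library SDs (cut at about -5.5 in these data); inactive = the rest, inconclusive results apart.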
# Target: Potassium voltage-gated channel subfamily KQT member 2 (Rattus norvegicus) (UniProt O88943)
# Sequence (O88943 whole entry, looked up): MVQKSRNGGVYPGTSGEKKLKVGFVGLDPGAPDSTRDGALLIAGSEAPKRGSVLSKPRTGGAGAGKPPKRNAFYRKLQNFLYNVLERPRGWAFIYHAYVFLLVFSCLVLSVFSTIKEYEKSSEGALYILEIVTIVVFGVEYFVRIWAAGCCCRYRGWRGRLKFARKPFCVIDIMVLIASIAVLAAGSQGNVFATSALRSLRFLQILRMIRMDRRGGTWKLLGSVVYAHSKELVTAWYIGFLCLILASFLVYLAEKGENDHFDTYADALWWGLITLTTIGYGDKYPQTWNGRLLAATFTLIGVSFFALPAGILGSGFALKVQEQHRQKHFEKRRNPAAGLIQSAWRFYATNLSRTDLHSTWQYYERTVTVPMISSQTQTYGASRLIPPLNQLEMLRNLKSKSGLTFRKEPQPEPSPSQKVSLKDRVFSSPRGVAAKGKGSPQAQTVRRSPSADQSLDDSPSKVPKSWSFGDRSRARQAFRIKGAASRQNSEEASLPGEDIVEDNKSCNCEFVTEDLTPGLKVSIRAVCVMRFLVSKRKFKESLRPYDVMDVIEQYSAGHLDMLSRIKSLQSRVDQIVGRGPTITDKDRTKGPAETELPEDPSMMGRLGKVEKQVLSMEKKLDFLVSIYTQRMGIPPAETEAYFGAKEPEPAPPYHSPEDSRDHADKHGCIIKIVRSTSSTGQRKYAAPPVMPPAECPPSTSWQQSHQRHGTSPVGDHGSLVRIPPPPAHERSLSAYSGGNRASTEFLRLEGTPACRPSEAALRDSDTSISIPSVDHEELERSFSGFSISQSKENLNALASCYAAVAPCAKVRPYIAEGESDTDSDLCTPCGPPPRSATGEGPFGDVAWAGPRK
# Assay: KCNQ2 channel blockers in CHO-K1 cells – cell-based, FluxOR thallium flux, B-score, primary screen (AID 2156)
# Details: 20 min, at 10 µM; hits give low values
row,Compound,B-score
1,CCOC(=O)N1CCC(N(CCOC)C(=O)Nc2ccc(C)c(C)c2)CC1,-7.75 (active)
2,O=C(Cc1cccc2ccccc12)NCCC1=CCCCC1,-0.18
3,Cc1cc(C)c(S(=O)(=O)N2CCCC2CNC(=O)c2ccc3c(c2)OCO3)c(C)c1 (stereo unspecified),-3.59
4,O=C(Cc1ccccc1)n1nc(-c2ccccc2)nc1NCc1ccco1,-5.57 (active)
5,COc1cc(/C=C/C(=O)N2c3ccccc3Sc3ccc(C(F)(F)F)cc32)cc(OC)c1OC,-7.31 (active)
6,O=C(c1cncc(Br)c1)N1CCN(c2ccc([N+](=O)[O-])cc2)CC1,-4.15
7,CC(=O)Nc1cccc(C(=O)OCC(=O)NCc2cc(C)c(O)c(C)c2)c1,inactive
8,CC1=C(C(=O)Nc2ccccc2)C(c2ccco2)C(C#N)=C(SCC(N)=O)N1 (stereo unspecified),inactive
9,CCOC(=O)C1CCN(C(c2cc3cc(C)cc(C)c3[nH]c2=O)c2nnnn2C2CCCCC2)CC1 (stereo unspecified),-1.94
10,Cc1ccc(OCCNC(=O)CCNS(=O)(=O)c2ccc(Br)cc2)cc1,inactive
11,CCC/C=C(\CCC)C(NC(=O)Cc1ccccc1)c1ccc(C(=O)OC)cc1 (stereo unspecified),-7.39 (active)
12,O=C(Nc1nc(-c2ccco2)c(-c2ccco2)s1)c1ccco1,-3.35
13,Cc1ccc(S(=O)(=O)N2CCN(C(=O)c3ccccc3-c3nc4ccccc4s3)CC2)c(C)c1,-0.72
14,C=CCn1c(SCC(=O)NCC2CCCO2)nc2sc(C)c(C)c2c1=O (stereo unspecified),inactive
15,COc1ccc(NS(=O)(=O)c2ccc(C)c(C(=O)N(C)Cc3ccc(OC)cc3OC)c2)cc1,inactive
16,O=C(Nc1ccccc1)N1CCN(C(=O)Nc2ccccc2)CC1,inactive
17,CC1(C)C=Cc2c(ccc3c2OC[C@@H](c2ccc(O)cc2O)C3)O1,-5.7 (active)
18,CCN(C(=O)CSc1nnc(-c2ccc(OC(F)F)cc2)n1N)C1CCS(=O)(=O)C1 (stereo unspecified),-0.14
19,CN1CCN(S(=O)(=O)c2ccc(Nc3ccc(F)cc3)nc2)CC1,-0.21
20,CC(C)n1c(COc2ccccc2)nc2ccccc21,-0.24
21,CC(C)CN(C(=O)Cn1c(=O)cnc2ccccc21)C1CCS(=O)(=O)C1 (stereo unspecified),-1.5
22,COc1ccc(C(CNC(=O)COc2ccc([N+](=O)[O-])cc2)N2CCCCC2)cc1 (stereo unspecified),-0.69
23,Cc1c(C)n2c(SCC(=O)N3CCCC3)nnc2[nH]c1=O,-0.73
24,CCCNC(=O)c1ccc(N2CCC3(CC2)CC(c2cccc(Br)c2)=NO3)c(NC(=O)c2ccco2)c1,-0.15

row,Compound,B-score
1,Cc1ccccc1OCC(=O)NCC(=O)OCC(=O)c1ccc2ccccc2c1,-5.95 (active)
2,Cc1ccc(-c2cnc(NC(=O)CCC(=O)N(C)Cc3ccccc3)n2C)cc1,-7.93 (active)
3,CSc1ccccc1NC(=O)c1cnc2sc(C)cn2c1=O,inactive
4,O=C(Nc1ccc(OC(F)(F)F)cc1)c1ccc2c(c1)no[n+]2[O-],inactive
5,CCOc1ccc(S(=O)(=O)NCCC(=O)NCC(C)(C)N2CCOCC2)cc1,inactive
6,CCOc1ccc(C(=O)Nc2cc(Cl)ccc2-n2cncn2)cc1OC,-0.08
7,Cc1cc(C)cc(NC(=O)COc2coc(CN3CCN(c4ccccc4)CC3)cc2=O)c1,inactive
8,Cc1nn(C)c(C)c1NS(=O)(=O)c1ccc(OC(F)(F)F)cc1,inactive
9,O=C(Nc1ccccc1N1CCOCC1)c1csc2c1CCCC2,-4.47
10,CCOc1ccc(C(CC(=O)O)NC(=O)Cc2ccccc2)cc1OC (stereo unspecified),-0.84
11,CCOc1cc(C(C(=O)NCC2CCCO2)N(C(=O)Cn2nnc3ccccc32)c2cccc(OC)c2)ccc1O (stereo unspecified),inactive
12,COc1cc(N)c(Cl)cc1C(=O)OCC(=O)c1ccc2c(c1)NC(=O)CO2,inactive
13,O=C(CSC1=NS(=O)(=O)c2cc(F)ccc2N1)Nc1ccccc1F,inactive
14,Cn1c2ccccc2c2c(C(=O)N3CCN(c4ccc(F)cc4)CC3)cn(C3CCCC3)c(=O)c21,-5.96 (active)
15,CC1=CC(C)(C)Nc2ccc(OC(=O)CN3C(=O)C4CCCCC4C3=O)cc21 (stereo unspecified),-1.65
16,O=C(NCC(c1ccco1)N1CCc2ccccc2C1)c1ccccc1Cl (stereo unspecified),-1.22
17,COc1ccc(F)cc1S(=O)(=O)NCC(c1ccc2c(c1)OCO2)N1CCN(C)CC1 (stereo unspecified),-0.58
18,N#CC1(NC(=O)COC(=O)CSc2ccc(F)cc2)CCCCC1,inactive
19,Cc1cccc(-c2nc(Nc3ccc(O)cc3)c3ccccc3n2)c1,-3.05
20,COc1ccc(C2CC(c3cccs3)=NN2C(=O)CCC(=O)O)cc1OC (stereo unspecified),inactive
21,O=C(NCc1ccccc1)C(c1ccco1)N(C(=O)c1csnn1)c1ccccc1F (stereo unspecified),-6.27 (active)
22,COc1cccc(CC(=O)Nc2nc(-c3ccc(OC)c(OC)c3)cs2)c1,inactive
23,O=C(CN1C(=O)c2ccccc2C1=O)NCc1ccc(C(=O)O)cc1,-0.02
24,CCCCn1c(N)c(N(CC(C)C)C(=O)c2ccc(Br)o2)c(=O)[nH]c1=O,inactive

row,Compound,B-score
1,CC(C)C(NC(=O)OCc1ccccc1)C(=O)OCC(=O)N1C(C)CCCC1C (stereo unspecified),-8.16 (active)
2,O=C(c1cc2ccccc2o1)N1CCN(c2cccc(C(F)(F)F)c2)CC1,-0.25
3,Cc1ccc2c(c1)N(C(=O)CCC(=O)N1CCc3ccccc3C1)CCO2,-5.74 (active)
4,COc1ccc(/C(C)=N/NC(=O)CCC(=O)Nc2ccc(Cl)cc2Cl)c(OC)c1,-2.5
5,CCOc1ccc2c(c1)C(c1ccc(C)cc1)=NNC(c1ccc(C)cc1)=N2,-1.45
6,CC1CCC(NC(=O)C2c3ccccc3C(=O)N2Cc2ccc3c(c2)OCO3)CC1 (stereo unspecified),-6.13 (active)
7,O=[N+]([O-])c1cc(Cl)cc(/C=N/NC(=S)Nc2cc(S(=O)(=O)N3CCOCC3)ccc2Cl)c1O,-8.14 (active)
8,CC1(c2ccccc2)CC(C)(C)N(C(=O)c2cc([N+](=O)[O-])cc([N+](=O)[O-])c2)c2ccccc21 (stereo unspecified),-1.63
9,Cc1ccc2nc(SCC(=O)N3CCN(c4ccccc4)CC3)nc(=O)n2c1,-0.18
10,COc1ccccc1C(=O)Nc1ccc(Nc2ccccc2)cc1,inactive
11,Cc1sc(NC(=O)c2ccc3ncsc3c2)c(C(N)=O)c1C,inactive
12,Cc1ccc(C)c(OCCC(=O)Nc2cccc(S(=O)(=O)N3CCCC3)c2)c1,inactive
13,O=C(c1cc(-c2ccc(Cl)s2)nc2ccccc12)N1CCOCC1,-6 (active)
14,CCOc1ccc(NS(=O)(=O)c2ccc(C(=O)NCC(c3ccccc3OC)N3CCCC3)cc2)cc1 (stereo unspecified),-1.58
15,O=C(Nc1cn(-c2ccccc2)nc1-c1ccccc1)c1ccccc1,-2.94
16,CNS(=O)(=O)c1cccc(C(=O)NCC2CCCCC2)c1,inactive
17,O=C(Cc1c[nH]c2ccccc12)OCCOC(=O)Cc1c[nH]c2ccccc12,-7.66 (active)
18,CC(OC(=O)C1CC(=O)N(Cc2ccccc2)C1)C(=O)Nc1ccccc1[N+](=O)[O-] (stereo unspecified),inactive
19,Cc1ccc(C(C(=O)NC2CCCC2)N(Cc2ccco2)C(=O)CCC(=O)Nc2ccccn2)cc1 (stereo unspecified),-1.92
20,Cc1cccc(N2CC(C(=O)Nc3ccccc3N3CCCC3)CC2=O)c1C (stereo unspecified),inactive
21,O=C(OCC1OC(Oc2ccc(O)cc2)C(O)C(O)C1O)c1ccccc1 (stereo unspecified),-0.52
22,Fc1ccc2[nH]c3c(N4CCSCC4)ncnc3c2c1,-10.1 (active)
23,COc1ccc(CCNC(=S)N2CCN(S(=O)(=O)c3ccc(F)cc3)CC2)cc1,-0.54
24,CCOC(=O)C1=C(C)Nc2sc(C(=O)c3ccc(Br)cc3)c(N)c2C1c1ccc(C(=O)OC)cc1 (stereo unspecified),-6.56 (active)

row,Compound,B-score
1,Cc1cccc(N2CCN(C(c3ccccc3)c3nnnn3CC3CCCO3)CC2)c1C (stereo unspecified),-1.18
2,Cc1ccc(-c2csc(NC(=O)C3=COCCO3)n2)cc1C,-0.1
3,CC(c1ccco1)N(C(=O)Nc1ccccc1)C1CCCCC1 (stereo unspecified),-5.91 (active)
4,COc1ccc(NC(=O)CN(C)C(=O)Cc2coc3cc(C)c(C)cc23)cc1,-0.02
5,CN(Cc1ccccc1)C(=O)CCc1ccccc1,-0.03
6,CCOc1ccc(NC(=O)c2ccc(NC(=O)CN3C(=O)C(=O)N(CC(C)C)C3=O)cc2)cc1,inactive
7,O=C(c1ccccc1)c1cc(-c2ccccn2)c(N2CCOCC2)s1,-0.1
8,Cc1cc(C(=O)NNC(=O)c2cccc(S(=O)(=O)N3CCOCC3)c2)c2ccccc2n1,-0.22
9,O=C(COC(=O)c1ncc(Cl)c(Cl)c1Cl)NCc1cccs1,-2.02
10,CCOC(=O)c1c(NC(=S)NC)sc2c1CCCC2,inactive
11,CCOc1ccc(NC(=O)COc2ccc(C(=O)NC3CCCc4ccccc43)cc2OC)cc1 (stereo unspecified),inactive
12,CN(C(=O)CN1C(=O)NC(C)(CCc2ccccc2)C1=O)c1ccccc1 (stereo unspecified),inactive
13,Cc1ccc(S(=O)(=O)N(C)C)cc1NC(=O)C1Cc2ccccc2CN1C(=O)c1ccco1 (stereo unspecified),-0.13
14,C=CCOc1ccc(/C=C/C(=O)OCC(=O)NCC2CCCO2)cc1 (stereo unspecified),inactive
15,CC(C)OCCCNc1ncnc2c1[nH]c1ccc(F)cc12,-0.41
16,CC(Oc1ccc(Br)cc1)C(=O)NCC(c1ccco1)N1CCCCC1 (stereo unspecified),-2.11
17,CCCCCC(=O)N1CCN(S(=O)(=O)c2ccc3c(c2)OCCCO3)CC1,-1.36
18,CCOC(=O)C1=C(NC(=S)NC(=O)c2ccccc2)c2ccccc2CC1(C)C,-1.51
19,O=C(NCC(=O)N1CCCC(C(F)(F)F)C1)c1ccccc1F (stereo unspecified),inactive
20,COC(=O)c1ccc(N2CCOCC2)c(NC(=O)c2ccc3c(c2)OCCO3)c1,inactive
21,O=C(CNC(=O)C12CC3CC(CC(C3)C1)C2)OCC(=O)N1CCCCC1,inactive
22,CCCCCCCNC(=O)C1(CC2CC(c3cccc(Br)c3)=NO2)CCN(C(=O)c2cc(OCC)c(OCC)c(OCC)c2)CC1 (stereo unspecified),-2.53
23,COc1ccc(CNC(=O)CNC(=O)c2sc3ccccc3c2Cl)cc1OC,inactive
24,Cc1csc2nc(O)c(C(=O)NCCN3CCOCC3)c(=O)n12,inactive

row,Compound,B-score
1,O=C(Nc1cccc(Cl)c1N1CCOCC1)c1ccc2c(c1)OCCO2,-6.48 (active)
2,CCN(C(=O)COC(=O)c1sccc1C)c1c(N)n(Cc2ccccc2)c(=O)[nH]c1=O,inactive
3,Cc1ccc2nc(COc3ccc(N(C)S(=O)(=O)c4ccccc4)cc3)cc(=O)n2c1,inactive
4,Cc1ccc(S(=O)(=O)N2CCOCC2)cc1C(=O)Nc1ccccc1N1CCCC1,-6.63 (active)
5,Nc1ccccc1SCc1cc([N+](=O)[O-])cc2c1OCOC2,-0.29
6,O=C(CN1CCN(c2ccc(O)cc2)CC1)Nc1cc(S(=O)(=O)N2CCOCC2)ccc1Cl,-0.82
7,Cc1c(C(=O)NCCCc2ccccc2)cccc1[N+](=O)[O-],-1.07
8,CSc1nc2ccccc2c(=O)n1Cc1ccc(F)cc1,inactive
9,CN1CCN(C(=O)C2=C[C@H](c3ccc4c(c3)OCO4)C[C@H](OCc3ccc(CO)cc3)O2)CC1,-0.01
10,Clc1ccccc1CSc1nnc(-c2ccco2)c(-c2ccco2)n1,-9.12 (active)
11,CC(C)N(C(=O)c1ccc(-c2ccccc2F)cc1)C(C)C,-1.82
12,C=CCOC(=O)C1=C(C)NC(C)=C(C(=O)OCC=C)C1c1cccs1,-2.85
13,Cc1cccc(N(Cc2ccccc2)C(=O)c2cc(S(=O)(=O)N3CCOCC3)ccc2F)c1,inactive
14,CC(=O)c1c(-c2ccccc2)c2ccccc2[nH]c1=O,-0.37
15,CN1CCc2ccccc2C1Cc1ccccc1NC(=O)c1sc2ccccc2c1Cl (stereo unspecified),-6.56 (active)
16,CC(C)Nc1nnc(SCC(=O)/C=C2\N(C)c3ccccc3C2(C)C)s1,inactive
17,Cc1cc(Nc2ccc(Br)cc2)nc2ccccc12,inactive
18,COc1ccc(NC(=O)N2CCCC2C(=O)NCc2ccccc2Cl)cc1 (stereo unspecified),-1.43
19,Cc1cc(Cl)c2oc(C(=O)NC(C)c3ccncn3)c(C)c2c1 (stereo unspecified),inactive
20,COc1ccc(CCNc2nc(-c3cccc(NC(C)=O)c3)cs2)cc1OC,-0.02
